miR-122 inh – miR-122 sensor activation; Huh7 psiCHECK-miR122 Renilla luciferase sensor, 48 h; activation, % at 12.5 µM; 340,000 compounds, 0.14% hits; AID 623901;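 active = mean activation of 30% or more, with every replicate also reaching 30%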;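 note: 0% = median of neutral control wells and 100% = median of positive control wells; higher luciferase signal means stronger suppression of miR-122 activity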
* = called active by the depositor. Many of the other results were omitted from the sample, so hits are more common in it than they were.

SMILES	miR-122 inh
COc1ccc(C#Cc2ccc([C@H]3[C@H](CO)N4CCCCN(C(=O)Nc5ccccc5)C[C@@H]34)cc2)cc1	35.1*
CCCN1C[C@@H](C)[C@H](OC)CN(C)C(=O)c2ccc(NS(C)(=O)=O)cc2OC[C@@H]1C	-1.4
C[C@H](CO)N1C[C@H](C)[C@@H](CN(C)C(=O)Nc2ccc3c(c2)OCO3)Oc2cc(C#Cc3ccccc3)ccc2S1(=O)=O	-17.1
C[C@H](CO)N1C[C@H](C)[C@@H](CN(C)Cc2cccnc2)Oc2ncc(-c3ccc(F)cc3)cc2C1=O	0.1
COc1cccc(-c2ccc3c(c2)O[C@H](CN(C)C(=O)C2CCCCC2)[C@@H](C)CN([C@@H](C)CO)S3(=O)=O)c1	-40.8
CCC(=O)N(C)C[C@H]1Oc2ncc(-c3cccc(OC)c3)cc2C(=O)N([C@@H](C)CO)C[C@H]1C	-3.6
C[C@H]1CN([C@@H](C)CO)S(=O)(=O)c2ccc(C#CC3CC3)cc2O[C@@H]1CN(C)Cc1ccccn1	-66.3
CCCC#Cc1cnc2c(c1)C(=O)N([C@@H](C)CO)C[C@H](C)[C@@H](CN(C)C(=O)C1CC1)O2	4.8
CC(C)NC(=O)N(C)C[C@@H]1Oc2cc(-c3ccccc3)ccc2S(=O)(=O)N([C@H](C)CO)C[C@@H]1C	-0.1
O=C1CC(Sc2nnnn2-c2ccccc2)C(=O)N1c1cccc(Cl)c1 (stereo not given)	51.9*
CC(=O)N1[C@H](CNC(=O)C2CC2)[C@H](c2ccc(-c3ccccc3)cc2)[C@@H]1CO	-150.0
O=[N+]([O-])c1ccc(/C=N/n2cnc3ccccc32)s1	47.8*
Cc1ccccc1-c1ccc2c(c1)O[C@@H](CN(C)C(=O)Nc1ccc(F)cc1)[C@@H](C)CN([C@@H](C)CO)S2(=O)=O	37.7*
CCCNC(=O)Nc1ccc2c(c1)OC[C@@H](C)NC[C@H](C)[C@@H](OC)CN(C)C2=O	-2.2
CC(C)CC#Cc1cnc2c(c1)C(=O)N([C@H](C)CO)C[C@H](C)[C@@H](CN(C)C(=O)Nc1cc(F)ccc1F)O2	9.8
CCCNC(=O)N(C)C[C@@H]1Oc2ncc(/C=C/c3ccccc3)cc2C(=O)N([C@H](C)CO)C[C@@H]1C	5.0
COc1ccccc1-c1ccc2c(c1)O[C@@H](CN(C)C(=O)Nc1ccccc1)[C@H](C)CN([C@H](C)CO)S2(=O)=O	-2.7
C[C@@H]1CN([C@@H](C)CO)C(=O)c2cc(/C=C/c3ccccc3)cnc2O[C@@H]1CN(C)C(=O)c1cccnc1	3.1
COc1cccc(-c2cnc3c(c2)C(=O)N([C@@H](C)CO)C[C@H](C)[C@@H](CN(C)CC2CCOCC2)O3)c1	-0.5
C[C@@H]1CN([C@@H](C)CO)S(=O)(=O)c2ccc(C#Cc3ccccc3)cc2O[C@H]1CN(C)C(=O)Nc1ccc2c(c1)OCO2	-8.6
CC(=O)N(C)C[C@@H]1[C@@H](c2ccc(-c3cccc(C#N)c3)cc2)[C@H](CO)N1C(C)=O	91.7*
C[C@H](CO)N1C[C@H](C)[C@@H](CN(C)C(=O)C2CCOCC2)Oc2cc(C#Cc3ccncc3)ccc2S1(=O)=O	33.6*
CC(C)C#Cc1ccc2c(c1)O[C@H](CN(C)C(=O)Nc1ccccc1)[C@@H](C)CN([C@@H](C)CO)S2(=O)=O	-100.5
Cc1ccc(-c2cnc3c(c2)C(=O)N([C@H](C)CO)C[C@@H](C)[C@@H](CN(C)C(=O)c2ccncc2)O3)cc1	2.8
CCOc1cc(NC(=O)c2ccccn2)c(OCC)cc1NC(=O)c1ccc(Cl)cc1	34.4*
SMILES	miR-122 inh
CCC(=O)N(C)C[C@H]1Oc2cc(-c3cccnc3)ccc2S(=O)(=O)N([C@@H](C)CO)C[C@H]1C	1.6
C[C@H]1CN([C@@H](C)CO)C(=O)c2cc(C#CC3(O)CCCC3)cnc2O[C@@H]1CN(C)S(=O)(=O)c1cccc(F)c1	6.9
O=C(C1CC1)N(CCN(C(=O)C1CC1)c1ccccc1)c1ccccc1	30.4*
COc1ccc(S(=O)(=O)N(C)C[C@@H]2Oc3cc(-c4ccccc4OC)ccc3S(=O)(=O)N([C@H](C)CO)C[C@H]2C)cc1	-0.2
COc1ccc(/C=C/C(=O)c2ccc[nH]2)c(OC)c1OC	32.2*
C[C@H](O)C#Cc1ccc2c(c1)O[C@H](CN(C)C(=O)c1ccncc1)[C@@H](C)CN([C@@H](C)CO)S2(=O)=O	-2.1
C[C@@H]1CN([C@@H](C)CO)C(=O)c2cc(NC(=O)Nc3ccccc3)ccc2O[C@@H]1CN(C)Cc1ccc(C(=O)Nc2ccccc2N)cc1	-169.8
C[C@H](O)C#Cc1cnc2c(c1)C(=O)N([C@H](C)CO)C[C@H](C)[C@H](CN(C)Cc1cncnc1)O2	2.6
COc1ccc(-c2cnc3c(c2)C(=O)N([C@H](C)CO)C[C@H](C)[C@H](CN(C)C(=O)C2CCOCC2)O3)cc1	-3.9
COc1cccc(N2CCN(C(=S)Nc3cccc(C)c3)CC2)c1	-120.7
CCC(=O)N(C)C[C@H]1Oc2ncc(C#C[C@@H](C)O)cc2C(=O)N([C@H](C)CO)C[C@@H]1C	-4.2
C[C@H](O)C#Cc1ccc2c(c1)O[C@H](CN(C)C(=O)c1ccncc1)[C@H](C)CN([C@@H](C)CO)S2(=O)=O	15.9
COCC(=O)N(C)C[C@@H]1Oc2cc(-c3cncnc3)ccc2S(=O)(=O)N([C@H](C)CO)C[C@@H]1C	0.2
COCC(=O)N(C)C[C@H]1Oc2ncc(/C=C/c3ccccc3)cc2C(=O)N([C@H](C)CO)C[C@H]1C	3.5
C[C@@H]1CN([C@H](C)CO)C(=O)c2cc(/C=C/c3ccccc3)cnc2O[C@H]1CN(C)C(=O)c1cccnc1	8.8

From PubChem BioAssay
